# ± gives the standard deviation of the averaged measurements. In all, about 33,000 sequences were measured (“E-score (dimensionless, -0.5 to 0.5)”: median about -0.049, highest 2% from about 0.37 on). The full list was thinned out, with the highest values kept by preference.
# Tested on: T1, PmTbr T-box DNA-binding domain (GST fusion)
# T1 sequence: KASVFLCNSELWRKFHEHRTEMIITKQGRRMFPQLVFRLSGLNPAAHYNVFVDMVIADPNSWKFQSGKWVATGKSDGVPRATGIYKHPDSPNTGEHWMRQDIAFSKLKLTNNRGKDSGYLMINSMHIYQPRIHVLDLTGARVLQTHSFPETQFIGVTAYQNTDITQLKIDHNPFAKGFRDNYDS
# Assay: PBM E-score of 8-mer (E-score (dimensionless, -0.5 to 0.5)); Tbr is Tbrain of the sea star Patiria miniata (Pm) or the sea urchin Strongylocentrotus purpuratus (Sp); higher = stronger binding preference
# Conditions: the construct has about 5 more residues each side
# Description: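 Universal protein-binding microarray (Agilent AMADID 016060, 60-bp probes with a 35-bp variable region) incubated with 200 nM GST-fused Patiria miniata Tbr T-box DNA-binding domain (residues 272-466) in PBS pH 7.5. Scored for every ungapped 8-mer (given with its reverse complement) by the Universal PBM Analysis Suite as E-score (modified Wilcoxon-Mann-Whitney enrichment, range -0.5 to 0.5; >0.45 counts as bound) and Z-score of median probe intensity. Two replicate arrays (datasets 1 and 2).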
# 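Also: 200 nM protein in PBS on universal arrays averaged over duplicate arrays.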
row,Sequence,PBM E-score of 8-mer
1,AAACCTTA,-0.0234 ± 0.053
2,ATTGTCGC,0.292 ± 0.024
3,CACTATAC,0.132 ± 0.073
4,AAGAGGTC,-0.101 ± 0.02
5,AGGTGGCC,0.0319 ± 0.077
6,GTGCCAAA,0.421 ± 0.017
7,ACTTGTCA,0.4044 ± 0.0039
8,GTGGCTCA,0.0273 ± 0.048
9,AGAGGTGG,0.316 ± 0.0057
10,ATGGACTG,-0.165 ± 0.016
11,CCCAGGGG,-0.162 ± 0.093
12,CTGACATC,-0.0976 ± 0.035
13,CTAGCCAG,-0.185 ± 0.027
14,GGGTTGAA,-0.0332 ± 0.073
15,CTTCGCAC,0.454 ± 0.019
16,AGGCGTTA,0.4486 ± 0.0021
17,AGACCTTG,-0.174 ± 0.013
18,AGTGTGTA,0.172 ± 0.073
19,CGCAACAG,0.0766 ± 0.031
20,AAGCGCGA,0.375 ± 0.017
21,GCGCAGAA,-0.0316 ± 0.067
22,GTCGCCAC,0.326 ± 0.0074
23,ATGTGCCA,0.375 ± 0.0048
24,AATCGCAG,0.0445 ± 0.062
25,CATGACAC,0.389 ± 0.0048
26,CCGGTTAC,-0.0412 ± 0.0065

row,Sequence,PBM E-score of 8-mer
1,CCTCGGTC,0.0608 ± 0.12
2,GATGTGAC,0.308 ± 0.017
3,TACCCATA,-0.104 ± 0.024
4,GTGACAAC,0.4452 ± 0.0036
5,CAGATGTC,-0.0861 ± 0.049
6,AAGTGAAA,0.154 ± 0.056
7,ATTATTCG,-0.0471 ± 0.044
8,TCCCAGCA,0.0248 ± 0.11
9,CGACACCG,0.273 ± 0.033
10,AAGATCGA,-0.152 ± 0.084
11,AAGGTGTA,0.404 ± 0.026
12,AAACACCC,0.227 ± 0.027
13,CCCAACAC,0.385 ± 0.0085
14,GGTGTTTA,0.399 ± 0.015
15,GTCTTCAA,-0.0747 ± 0.03
16,AATGCGAT,0.024 ± 0.0098
17,TCGCTAAA,0.163 ± 0.043
18,CCCACCAC,-0.0276 ± 0.048
19,CAGTGACA,0.338 ± 0.0041
20,AGTGACAG,0.357 ± 0.0084
21,ATTAACAG,0.143 ± 0.048
22,ACGCTAGT,0.036 ± 0.023
23,AATGCAGG,-0.116 ± 0.0066
24,ATGTTACA,0.0933 ± 0.047
25,TCACTTCA,0.186 ± 0.021
26,AGACCTGA,-0.102 ± 0.055

row,Sequence,PBM E-score of 8-mer
1,CTCGTCAC,0.3943 ± 0.0029
2,AACTGAGT,-0.0725 ± 0.037
3,AGGTGTTC,0.4091 ± 0.0032
4,AAGTGTGC,0.368 ± 0.0052
5,ATCCCAAG,-0.275 ± 0.07
6,CAACTCTG,0.16 ± 0.08
7,TGCTAACA,0.369 ± 0.041
8,GCCGCTGA,-0.113 ± 0.074
9,ATCTCACC,0.409 ± 0.0061
10,AGGTGGCA,0.436 ± 0.0087
11,ACGAATGG,0.0417 ± 0.027
12,GCAATTCA,0.0777 ± 0.042
13,CTGGCACC,0.411 ± 0.018
14,ATCGACAG,0.236 ± 0.032
15,GCGGTTAC,-0.0207 ± 0.021
16,AGCGTGAG,0.24 ± 0.042
17,CTCACAAC,0.3462 ± 0.0029
18,CCGGTGTA,0.0868 ± 0.027
19,CACACCAG,0.399 ± 0.018
20,ACCACCTG,0.262 ± 0.056
21,AAACCAAC,-0.0437 ± 0.062
22,ACTTCACA,0.336 ± 0.011
23,CACGTGAA,0.176 ± 0.044
24,AACTGCAT,-0.201 ± 0.029
25,AAGTGCCG,0.289 ± 0.025
26,AGGCGTTG,0.369 ± 0.0053

row,Sequence,PBM E-score of 8-mer
1,CGTACCCC,-0.186 ± 0.063
2,ACTGTCAG,0.129 ± 0.034
3,ATGGCACG,0.189 ± 0.041
4,AACACCTA,0.4803 ± 0.0034
5,CAACTGTG,0.231 ± 0.015
6,ACTGCGAA,0.315 ± 0.012
7,ACTAGGTA,-0.23 ± 0.039
8,AGCTGTGA,0.404 ± 0.017
9,CGCACCTA,0.422 ± 0.0048
10,AGACACCA,0.2603 ± 0.00061
11,AGGGCCTC,-0.399 ± 0.0047
12,ACCACCCG,0.189 ± 0.017
13,ATACCTGG,0.139 ± 0.025
14,GAACCTGC,-0.162 ± 0.0065
15,ATTGACAG,0.15 ± 0.052
16,CGTGTGTA,0.00111 ± 0.014
17,AATCTCAT,-0.0261 ± 0.042
18,TTAGTGAA,-0.048 ± 0.037
19,GCCGTGCC,0.0438 ± 0.036
20,GAATCATA,0.0757 ± 0.097
21,CGGCTGTC,0.0205 ± 0.07
22,AATCACAG,0.0723 ± 0.038
23,CCCGGTCG,-0.111 ± 0.059
24,TCAGTCGA,-0.0383 ± 0.035
25,GCACACAC,0.219 ± 0.039
26,GGTGACAA,0.47312 ± 1.4e-05

row,Sequence,PBM E-score of 8-mer
1,AGACACAT,0.184 ± 0.0023
2,AATCGCAT,0.0479 ± 0.038
3,GTCTACGA,-0.127 ± 0.013
4,AGTCATAT,-0.234 ± 0.069
5,CGTGAAAA,0.338 ± 0.026
6,CGCCTGTC,0.303 ± 0.026
7,ATATACGG,-0.038 ± 0.039
8,ACTTGTTG,0.332 ± 0.018
9,ATACCTAT,-0.0294 ± 0.018
10,GTGTTATA,0.426 ± 0.013
11,ACCTCACG,0.269 ± 0.038
12,GCGTGTGA,0.373 ± 0.016
13,GCGTGTCA,0.276 ± 0.034
14,CCCACCAA,-0.112 ± 0.048
15,CTTCCACA,0.151 ± 0.069
16,ATGCTCGG,0.00834 ± 0.022
17,GCCGACAA,0.116 ± 0.04
18,AGTGTTTA,0.258 ± 0.043
19,TTGAGAAA,0.0227 ± 0.14
20,TCTATCCA,-0.354 ± 0.0079
21,GTAGCCCA,-0.311 ± 0.012
22,CTATCACA,0.305 ± 0.009
23,GCGACACC,0.462 ± 0.011
24,GGGGTGTA,0.175 ± 0.0049
25,GTCACAAA,0.118 ± 0.066
26,GTAGTGCA,-0.21 ± 0.062

row,Sequence,PBM E-score of 8-mer
1,CGTCACAA,0.175 ± 0.033
2,GTAGAACA,-0.0515 ± 0.048
3,AATATAAA,-0.136 ± 0.075
4,CACACTCC,0.402 ± 0.016
5,CGTTCAAG,-0.177 ± 0.028
6,AGGGTGTG,0.43 ± 0.027
7,GTGCCAAC,0.403 ± 0.0056
8,GCTCAATA,-0.0299 ± 0.077
9,CAGGTGTC,0.4791 ± 0.0044
10,AAGAGGTA,-0.158 ± 0.021
11,CGTCACCA,0.27 ± 0.054
12,CCACACCA,0.29 ± 0.033
13,AAGGTGCG,0.45 ± 0.014
14,ATTGGAGG,0.0195 ± 0.049
15,TCACACCA,0.48075 ± 0.00012
16,GGGGGTTA,-0.158 ± 0.1
17,GACATCGA,-0.0159 ± 0.0023
18,ATTGTCAA,0.248 ± 0.039
19,AGAACGAG,-0.0902 ± 0.0033
20,GGATGTTA,-0.00674 ± 0.011
21,GAAGTGAA,0.219 ± 0.011
22,GCCATTCA,0.104 ± 0.018
23,GCTTGTGA,0.187 ± 0.0082
24,AGGGGGTG,0.316 ± 0.027
25,AAAGACAA,-0.172 ± 0.069
26,AAGTGTGT,0.34 ± 0.03

row,Sequence,PBM E-score of 8-mer
1,AACACATC,0.378 ± 0.013
2,GGTAGAGA,-0.124 ± 0.0055
3,GACAAGGC,0.101 ± 0.025
4,GATTAGAC,-0.0447 ± 0.044
5,AGTTGGCG,0.229 ± 0.039
6,AAACCCGG,-0.207 ± 0.0074
7,AAGTGGTA,0.165 ± 0.013
8,CCAGACCA,-0.0405 ± 0.051
9,CACAACAG,0.161 ± 0.033
10,AGTTCACG,0.32 ± 0.02
11,CACACTCG,0.408 ± 0.011
12,ATCACGCG,0.334 ± 0.023
13,TACACCAA,0.0439 ± 0.018
14,ACTTCGAC,0.14 ± 0.024
15,AGGTGCGG,0.434 ± 0.011
16,GCCAACAC,0.354 ± 0.0042
17,AGCGAATA,0.0489 ± 0.053
18,CATCGCAA,0.0368 ± 0.039
19,AGTGTCCC,0.176 ± 0.004
20,AAGAGCGC,-0.188 ± 0.004

# From the supplement of paper PMC4166925
